Measurements: PubChem BioAssay AID463173 (ICCB-Longwood Screening Facility, Harvard Medical School, 2010)
Among all 52,000 compounds or so, about 4,300 (8.3%) were called active. What follows is part of a selection rich in actives, with near analogues and random picks from the rest. Unmarked numbers belong to inactive results. Rule as the data show it: active = survival mostly below about 52% (no sharp cut-off); inactive = mostly above about 56%.

What follows are compounds tested on DeltatarO mutant (assay: S. aureus survival, RN4220 and DeltatarO strains – OD600, teichoic acid synthesis inhibitors, primary screen (AID 463173)). Details: S. aureus RN4220 wild type/DeltatarO growth, OD600, 18 h, active compounds read low, screened at 18.75 µg/mL (by protocol).
With Cc1ccc(CN2CCCn3nc(C(=O)NCc4ccc(N(C)C)cc4)cc3C2=O)cc1 the survival was 80%. For Cc1ccc(C)c(NC(=O)C(C)n2c(=O)cc(C(F)(F)F)c3c(C)nn(C)c32)c1 (stereo not given), the survival was 89%. CCC(CC)c1nn2c(=O)cc(COc3ccc(NC(=O)c4cccc(Cl)c4)cc3)nc2s1 showed a survival of 79%. In the case of COc1cc(C(=O)N2CCC(c3nc4ccccc4s3)CC2)cc(OC)c1OC, the survival is reported as 74%. For COc1ccccc1NC(=O)Cn1ccn(-c2cc(C)cc(C)c2)c(=O)c1=O, the survival was 55%. COc1ccccc1NC(=O)C1=C(C)Nc2nc(CCCO)nn2C1c1cccc(O)c1 (stereo not given) was tested, and the survival was 144%. For Cc1cc(/C=C(\C#N)C(=O)N2CCc3ccccc3C2)c(C)n1C, the survival was 87%. For COc1ccc(CC(NC(C)=O)C(=O)NC2CCN(c3nc(OC)nc(OC)n3)CC2)cc1 (stereo not given), the survival was 88%. Work on COc1ccc(-c2cc3ccc(O)c(CN4CCCC4)c3oc2=O)cc1OC yielded a survival of 116%. CCc1cccc(NC(=O)C2CCCN2S(=O)(=O)c2ccc3c(c2)n(C)c(=O)c(=O)n3C)c1 (stereo not given) gave a survival of 85%. Work on CCC1CN(C(=O)N2CCC(C(=O)NCc3ccc(OC)cc3OC)CC2)c2cc(C)ccc2O1 (stereo not given) yielded a survival of 79%. With Cc1ccc(NC(=O)Cn2c(=O)oc3cc(S(=O)(=O)N4CCCCC4)ccc32)c(C)c1 the survival was 81%. CCOC(=O)c1c(NC(=O)c2cc(CC)on2)sc(C)c1C was tested, and the survival was 144%. O=C(Nc1nnc(S(=O)(=O)N2CCCCC2)s1)c1ccc(Cl)cc1 was tested, and the survival was 37% (active). For Cc1cccc(C)c1NC(=O)Cn1cc(C(=O)C2CC2)c2ccccc21, the survival was 67%. For CCN(C(=O)c1cc2c(=O)oc3ccc(C)cc3c2s1)c1ccccc1C, the survival was 63%. Work on Cc1cccc(C(=O)Nc2nnc(S(=O)(=O)N(C)Cc3ccc(Cl)cc3)s2)c1 yielded a survival of 95%. Cc1cc(C)cc(NC(=O)CN(c2cc(C(F)(F)F)ccc2Cl)S(=O)(=O)c2ccccc2)c1 showed a survival of 79%. Cc1ccc(C)c(CN2C(=O)c3ccccc3Sc3ccc(C(=O)NCc4ccco4)cc32)c1 was tested, and the survival was 17% (active). Compound COc1ccc(CNC(=O)CSc2ncc(S(=O)(=O)c3ccc(C)c(Cl)c3)c(=O)[nH]2)cc1 has a survival of 80%. Cc1ccc(S(=O)(=O)C(CNS(=O)(=O)c2cc(F)ccc2F)c2cccs2)cc1 (stereo not given) showed a survival of 64%. Cc1ccc(Nc2c(-c3ccc(O)cc3)nc3cccc(C)n23)cc1 gave a survival of 84%. In the case of CCCc1cc(=O)oc2cc(C)c3c(-c4ccccc4)c(C)oc3c12, the survival is reported as -10% (active). N#CC(C#N)=C1c2ccccc2-c2nc(C#N)c(C#N)nc21 was tested, and the survival was 4% (active). Clc1ccc(CNc2ncnc3onc(-c4ccc(Cl)cc4)c23)cc1 was tested, and the survival was 133%. Compound CCCCNCc1cccn1-c1sc2c(c1C#N)CCCC2 has a survival of 109%. In the case of CS(=O)(=O)N1CCC(N2CCN(Cc3ccccc3)C(=O)C2=O)CC1, the survival is reported as 91%. CCCCOC(=O)c1c(C)oc2ccc(NS(=O)(=O)c3ccc(F)cc3C)cc12 was tested, and the survival was 10% (active). Cc1ccc(CNC(=O)CCCn2c(=O)c3ccccc3n(CC(=O)Nc3ccc(C)cc3)c2=O)cc1 gave a survival of 89%. CSc1cccc(NS(=O)(=O)c2cn(C)c(C)n2)c1 was tested, and the survival was 75%. In the case of COc1ccc(Cl)cc1NC(=O)C1CCN(S(=O)(=O)c2ccc(F)cc2)CC1, the survival is reported as 43% (active). CCCN1C(=O)C2(c3ccccc31)c1c(oc3ccc(C)cc3c1=O)C(=O)N2CCOC (stereo not given) gave a survival of 60%. CSc1nc(-c2ccc(Cl)cc2)nn1C(C)=O gave a survival of 57%. Compound COC(=O)c1cc2sc(Cl)cc2n1Cc1c(C)cc(C)cc1C has a survival of 98%. Cc1ccc(NC(=O)c2nc[nH]c2C(=O)N2CCCCC2)c(C(=O)c2ccccc2)c1 gave a survival of 82%. For Cc1ccccc1OCCCCn1c(C2CC(=O)N(c3ccccc3Cl)C2)nc2ccccc21 (stereo not given), the survival was 76%. For COc1ccc(CCNc2nc(-c3ccc(OC)c(OC)c3)cc(C(F)(F)F)n2)cc1OC, the survival was 4% (active). In the case of CC1CCCN(C(=O)c2cc3c(=O)n(C)c4ccccc4c3s2)C1 (stereo not given), the survival is reported as 138%. With O=C(CSc1oc(-c2ccc(F)cc2)nc1S(=O)(=O)c1ccc(Br)cc1)NC1CCCCC1 the survival was 64%. Cc1cc(C)c(OCC(=O)N(Cc2ccc(N(C)C)cc2)Cc2ccco2)c(C)c1 gave a survival of 49%. CCOC(=O)c1cc(OC(=O)c2ccc(OC)cc2)n(-c2ccccc2)n1 was tested, and the survival was 59% (active). For CCCN1CC=C2C(C#N)=C(N)C(C#N)(C#N)C(c3ccc(OCC(N)=O)cc3)C2C1 (stereo not given), the survival was 81%. Cc1ccc2oc(C(=O)N(Cc3ccc(N(C)C)cc3)CC3CCCO3)c(C)c2c1 (stereo not given) showed a survival of 93%. OC1(C#Cc2ccccc2)CCCCC1 showed a survival of 104%. With Cc1ccccc1NCc1nc2ccccc2n1CCOc1ccccc1 the survival was 0% (active). For Cc1ccnc(NC(c2cccc(O)c2)c2ccc3ccc(C)nc3c2O)c1 (stereo not given), the survival was 68%. CCOC(=O)CNC(=O)CC(c1cc(OC)c(OC)c(OC)c1)N1Cc2ccccc2C1=O (stereo not given) was tested, and the survival was 47% (active). CCC(C(=O)NCc1ccco1)n1nc(C)c2c(C)n(-c3ccc(C)cc3)nc2c1=O (stereo not given) gave a survival of 73%. COc1ccc(Br)cc1CNC(=O)c1cnc2sc(N3CCC(C)CC3)nn2c1=O showed a survival of 78%. Compound O=C(Nc1cccc(C(=O)OCc2cc(=O)n3c4c(sc3n2)CCCC4)c1)c1ccccc1 has a survival of 102%. For Cc1ccc(NC(=O)Cn2c(=O)c3ccccc3n3nncc23)cc1, the survival was 114%. Work on CC(C)CCNC(=O)CN1C(=O)CSc2ccc(S(=O)(=O)N3CCC(C)CC3)cc21 yielded a survival of 72%. With Cc1ccc(N2C(=O)[C@@H]3CSC(c4ccc(Cl)cc4)N3C2=O)cc1 (stereo not given in full) the survival was 69%. Work on CC(=O)Nc1cc(-c2ccccc2)nn1Cc1cccc(Cl)c1 yielded a survival of 57%. CCc1ccc(C2CC(=O)c3c([nH]c(C(=O)OC4CCCC4)c3C)C2)cc1 (stereo not given) gave a survival of 97%. For O=S(=O)(c1ccccc1)c1nc(-c2ccc(F)cc2)oc1N1CCOCC1, the survival was 90%. With COc1ccc(N(CC(=O)Nc2cc(Cl)ccc2C)S(=O)(=O)c2c(C)noc2C)cc1 the survival was 51%. Work on CCOc1ccc(-c2cc3c(=O)n(Cc4nc(-c5cccc(OC)c5OC)oc4C)ccn3n2)cc1Cl yielded a survival of 187%. For CCc1cccc(C)c1NC(=O)CSc1nnc(CC)n2c1cc1occc12, the survival was 67%. In the case of COc1ccc2sc(N3C(=O)C4CC=C(C)CC4C3=O)nc2c1 (stereo not given), the survival is reported as 103%. CCSc1ncc(Cl)c(C(=O)N(Cc2ccccc2)Cc2ccco2)n1 gave a survival of 106%. In the case of COc1cc(C2c3c(oc4ccc(F)cc4c3=O)C(=O)N2c2nc(C)c(C)s2)cc(OC)c1OC (stereo not given), the survival is reported as 157%. In the case of COc1ccccc1NC(=O)c1c(NC(=O)c2ccccc2F)sc2c1CCC2, the survival is reported as 136%. Cc1ccc(-c2cc3c(n2-c2ccccc2F)CC(C)(C)CC3=O)cc1 gave a survival of 101%. With CC1CCc2c(sc(NC(=O)c3ccc(Cl)cc3Cl)c2C#N)C1 (stereo not given) the survival was 71%. Work on CCC1(c2ccccc2)NC(=O)NC1=O (stereo not given) yielded a survival of 98%. For CCCCN(C)CC(O)Cn1cc(/C=C/C(=O)c2ccc(Br)cc2)c2ccccc21 (stereo not given), the survival was 0% (active). For Cc1cc(-c2ccccc2)n2nc(-c3cccc(Br)c3)cc2n1, the survival was 14% (active). COc1ccc(OC)c(C2=NS(=O)(=O)N(C)C(C(=O)Nc3ccc(F)cc3F)=C2)c1 was tested, and the survival was 72%. In the case of CC(C)c1ccc(NC(=O)CN2C(=O)CCc3cc(S(=O)(=O)N4CCOCC4)ccc32)cc1, the survival is reported as 87%. For CCOC(=O)c1cc(S(=O)(=O)N2CCN(c3ccccc3F)CC2)[nH]n1, the survival was -5% (active). O=C(NCc1ccccc1F)C1CCN(Cc2cc3ccccc3n2Cc2cccc(Cl)c2)CC1 gave a survival of 78%. For Cc1ccc(C)c(N2CCN(C(=O)c3nn(C)c4c3CS(=O)(=O)c3ccccc3-4)CC2)c1, the survival was 49% (active). Work on CC(C)OC(=O)c1cc2c(ccn2C)n1CCC#N yielded a survival of 96%. COc1cccc(N2CC(NC(=O)C3CC3)CC2=O)c1 (stereo not given) showed a survival of 105%. Compound CCOC(=O)c1c(NC(=O)c2cc(C(C)C)on2)sc(C)c1C has a survival of 49%. In the case of CCOC(=O)C1=C(C)NC(=O)NC1C1CC=CCC1 (stereo not given), the survival is reported as 111%. COc1cccc(C(=O)NC(=NCCc2c[nH]c3ccc(OC)cc23)Nc2nc(C)cc(C)n2)c1 gave a survival of 55%. For Cc1ccc(CCNc2ncnc3onc(-c4ccc(F)cc4)c23)cc1, the survival was 83%. For Cc1ccccc1CNC(=O)Nc1ccc2c(c1)N(C)C(=O)c1ccccc1S2, the survival was 63% (active). Compound COC(=O)CN(c1ccccc1Cl)S(C)(=O)=O has a survival of 52%. In the case of CC(C)c1ccc(NC(=O)C2CCN(S(=O)(=O)c3cccc4nsnc34)CC2)cc1, the survival is reported as 72%. CC(C)COc1ccc(C(=O)N2CCN(CCc3ccccn3)CC2)cc1 gave a survival of 63%. For CC1N=C2c3ccccc3N=C(SCC(=O)NCCc3ccccc3)N2C1=O (stereo not given), the survival was 52% (active). Compound CC(C)c1ccc(NC(=O)c2cnn3c(C(F)F)cc(-c4ccccc4)nc23)cc1 has a survival of 65%. COc1ccc(-n2c(=O)c3ccccc3n(Cc3ccccc3Cl)c2=O)cc1 showed a survival of 110%. Cc1ccc(Nc2c(-c3ccncc3)nc3ccc(C)cn23)cc1 was tested, and the survival was 102%. COC(=O)CSc1nc(-c2ccc(F)cc2)cc(C(F)(F)F)n1 was tested, and the survival was 126%. With O=C(NCCc1ccccc1)C1CCN(c2ncnc3c2nc2n3CCCCC2)CC1 the survival was -2% (active). With COc1cccc(CCNC(=O)Cn2c(-c3cccs3)cc3ccccc32)c1 the survival was 70%.
